SMILES strings stand for the structures.

Assay [1] has as its target Sphingosine kinase 1 (Homo sapiens) (UniProt Q9NYA1). To be noted: at 1 µM.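 Also: mean SPHK1 inhibition value reported from the GSK PKIS kinase panel screen.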
Assay [2] concerns the target T1, Sphingosine kinase 2 (Homo sapiens) (UniProt Q9NRA0).
T1 sequence (whole entry): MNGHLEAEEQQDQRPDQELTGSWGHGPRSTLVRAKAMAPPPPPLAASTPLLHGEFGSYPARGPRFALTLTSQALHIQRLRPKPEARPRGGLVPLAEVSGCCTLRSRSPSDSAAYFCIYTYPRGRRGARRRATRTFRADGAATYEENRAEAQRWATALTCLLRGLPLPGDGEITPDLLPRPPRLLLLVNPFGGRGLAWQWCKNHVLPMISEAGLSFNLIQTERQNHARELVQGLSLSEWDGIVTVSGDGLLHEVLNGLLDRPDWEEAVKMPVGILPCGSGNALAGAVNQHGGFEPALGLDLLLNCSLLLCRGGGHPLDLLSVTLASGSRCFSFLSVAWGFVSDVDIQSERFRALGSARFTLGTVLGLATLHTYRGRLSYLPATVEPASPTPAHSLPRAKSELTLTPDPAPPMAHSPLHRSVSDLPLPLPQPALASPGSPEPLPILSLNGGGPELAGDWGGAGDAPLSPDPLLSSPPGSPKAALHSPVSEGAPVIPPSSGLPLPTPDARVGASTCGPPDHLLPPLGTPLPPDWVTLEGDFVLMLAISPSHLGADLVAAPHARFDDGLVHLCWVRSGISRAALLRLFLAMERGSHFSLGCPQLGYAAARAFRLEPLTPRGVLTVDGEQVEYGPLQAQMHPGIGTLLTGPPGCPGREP
As to conditions: at 0.1 µM.

For assay [3], the target named is T1, Sphingosine kinase 2 (Homo sapiens). As to conditions: at 1 µM.
Assay [4] deals with Casein kinase II subunit alpha (Homo sapiens) (UniProt P68400). To be noted: at 0.1 µM.
Sequence of Casein kinase II subunit alpha (Homo sapiens) (P68400 whole entry, looked up): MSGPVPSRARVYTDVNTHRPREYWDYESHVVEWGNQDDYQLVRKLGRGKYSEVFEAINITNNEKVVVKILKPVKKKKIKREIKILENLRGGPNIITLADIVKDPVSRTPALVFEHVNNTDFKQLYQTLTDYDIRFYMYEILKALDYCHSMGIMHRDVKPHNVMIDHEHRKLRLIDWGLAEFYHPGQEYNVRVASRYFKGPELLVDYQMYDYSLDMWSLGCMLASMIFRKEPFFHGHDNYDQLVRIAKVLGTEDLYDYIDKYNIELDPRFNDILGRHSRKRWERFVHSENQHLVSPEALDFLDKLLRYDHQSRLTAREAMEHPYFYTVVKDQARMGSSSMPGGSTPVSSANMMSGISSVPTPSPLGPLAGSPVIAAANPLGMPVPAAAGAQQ
Assay [5] shares this target. As to conditions: at 1 µM.
Assay [6] concerns the target T2, Inhibitor of nuclear factor kappa-B kinase subunit alpha (Homo sapiens) (UniProt O15111).
T2 sequence (whole entry): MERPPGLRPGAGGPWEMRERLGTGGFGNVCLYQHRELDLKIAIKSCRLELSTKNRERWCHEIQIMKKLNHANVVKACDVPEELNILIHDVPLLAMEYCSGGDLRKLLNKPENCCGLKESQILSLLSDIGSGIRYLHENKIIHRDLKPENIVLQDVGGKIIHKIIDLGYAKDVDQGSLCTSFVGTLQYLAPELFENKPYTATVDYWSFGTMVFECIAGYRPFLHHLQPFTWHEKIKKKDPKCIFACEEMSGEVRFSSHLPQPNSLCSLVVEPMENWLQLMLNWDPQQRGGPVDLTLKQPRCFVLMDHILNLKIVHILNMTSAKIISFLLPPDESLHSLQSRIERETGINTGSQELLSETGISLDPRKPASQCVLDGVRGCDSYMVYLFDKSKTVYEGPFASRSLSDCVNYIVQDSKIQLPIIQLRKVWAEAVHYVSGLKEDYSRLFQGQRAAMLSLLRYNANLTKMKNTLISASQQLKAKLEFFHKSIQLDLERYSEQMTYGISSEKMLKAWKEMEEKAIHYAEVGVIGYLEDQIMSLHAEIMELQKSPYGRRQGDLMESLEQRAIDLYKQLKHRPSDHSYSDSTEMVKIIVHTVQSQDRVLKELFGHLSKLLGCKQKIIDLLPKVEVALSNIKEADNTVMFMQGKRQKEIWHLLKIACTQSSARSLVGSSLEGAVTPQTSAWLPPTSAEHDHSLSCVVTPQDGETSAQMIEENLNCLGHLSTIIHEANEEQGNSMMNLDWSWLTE
To be noted: at 0.1 µM.

Assay [7] deals with T2, Inhibitor of nuclear factor kappa-B kinase subunit alpha (Homo sapiens). As to conditions: at 1 µM.
Assay [8] concerns the target T3, Inhibitor of nuclear factor kappa-B kinase subunit beta (Homo sapiens) (UniProt O14920).
T3 sequence (whole entry): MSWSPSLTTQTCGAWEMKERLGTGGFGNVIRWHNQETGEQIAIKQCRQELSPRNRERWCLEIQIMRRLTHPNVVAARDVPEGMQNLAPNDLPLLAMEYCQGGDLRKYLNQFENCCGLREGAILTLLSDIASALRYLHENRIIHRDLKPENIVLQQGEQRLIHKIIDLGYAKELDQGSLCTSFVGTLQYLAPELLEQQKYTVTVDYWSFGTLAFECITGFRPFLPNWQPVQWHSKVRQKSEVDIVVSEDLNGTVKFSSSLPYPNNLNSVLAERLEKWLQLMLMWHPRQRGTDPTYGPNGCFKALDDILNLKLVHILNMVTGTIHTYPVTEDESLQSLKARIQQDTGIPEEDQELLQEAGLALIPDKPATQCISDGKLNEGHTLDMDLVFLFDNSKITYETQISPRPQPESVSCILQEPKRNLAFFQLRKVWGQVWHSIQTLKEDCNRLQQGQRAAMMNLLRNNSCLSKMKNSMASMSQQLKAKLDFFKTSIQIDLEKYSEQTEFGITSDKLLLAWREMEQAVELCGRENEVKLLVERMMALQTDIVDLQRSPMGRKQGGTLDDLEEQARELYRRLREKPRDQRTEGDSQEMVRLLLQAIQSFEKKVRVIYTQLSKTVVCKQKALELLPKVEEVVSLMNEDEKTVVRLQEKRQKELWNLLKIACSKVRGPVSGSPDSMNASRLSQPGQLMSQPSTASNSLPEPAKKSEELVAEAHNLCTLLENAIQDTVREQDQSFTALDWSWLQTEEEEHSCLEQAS
As to conditions: at 0.1 µM.

The target in assay [9] is T3, Inhibitor of nuclear factor kappa-B kinase subunit beta (Homo sapiens). To be noted: at 1 µM.
Assay [10] has as its target T4, Inhibitor of nuclear factor kappa-B kinase subunit epsilon (Homo sapiens) (UniProt Q14164).
T4 sequence (whole entry): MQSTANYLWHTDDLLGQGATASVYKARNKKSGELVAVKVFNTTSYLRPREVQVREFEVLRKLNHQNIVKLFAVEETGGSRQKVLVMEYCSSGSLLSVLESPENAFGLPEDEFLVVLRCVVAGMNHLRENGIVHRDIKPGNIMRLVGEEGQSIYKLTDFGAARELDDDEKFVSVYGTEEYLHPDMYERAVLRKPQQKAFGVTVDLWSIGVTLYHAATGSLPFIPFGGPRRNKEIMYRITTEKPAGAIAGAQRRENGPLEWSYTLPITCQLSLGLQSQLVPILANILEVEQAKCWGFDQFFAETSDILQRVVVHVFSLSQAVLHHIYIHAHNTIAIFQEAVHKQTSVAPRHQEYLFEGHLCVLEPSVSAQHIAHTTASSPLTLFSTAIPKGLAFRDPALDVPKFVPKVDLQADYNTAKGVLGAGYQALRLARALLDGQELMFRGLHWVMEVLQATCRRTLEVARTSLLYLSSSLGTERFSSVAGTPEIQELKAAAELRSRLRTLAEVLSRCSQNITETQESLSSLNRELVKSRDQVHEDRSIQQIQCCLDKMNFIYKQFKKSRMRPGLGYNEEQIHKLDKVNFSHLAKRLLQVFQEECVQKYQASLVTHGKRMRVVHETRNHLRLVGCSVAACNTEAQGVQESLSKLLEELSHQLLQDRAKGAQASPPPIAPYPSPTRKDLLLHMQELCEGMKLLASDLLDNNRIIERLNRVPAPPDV
To be noted: at 0.1 µM.

For assay [11], the target named is T4, Inhibitor of nuclear factor kappa-B kinase subunit epsilon (Homo sapiens). As to conditions: at 1 µM.
For assay [12], the target named is T5, Serine/threonine-protein kinase Nek1 (Homo sapiens) (UniProt Q96PY6).
T5 sequence (whole entry): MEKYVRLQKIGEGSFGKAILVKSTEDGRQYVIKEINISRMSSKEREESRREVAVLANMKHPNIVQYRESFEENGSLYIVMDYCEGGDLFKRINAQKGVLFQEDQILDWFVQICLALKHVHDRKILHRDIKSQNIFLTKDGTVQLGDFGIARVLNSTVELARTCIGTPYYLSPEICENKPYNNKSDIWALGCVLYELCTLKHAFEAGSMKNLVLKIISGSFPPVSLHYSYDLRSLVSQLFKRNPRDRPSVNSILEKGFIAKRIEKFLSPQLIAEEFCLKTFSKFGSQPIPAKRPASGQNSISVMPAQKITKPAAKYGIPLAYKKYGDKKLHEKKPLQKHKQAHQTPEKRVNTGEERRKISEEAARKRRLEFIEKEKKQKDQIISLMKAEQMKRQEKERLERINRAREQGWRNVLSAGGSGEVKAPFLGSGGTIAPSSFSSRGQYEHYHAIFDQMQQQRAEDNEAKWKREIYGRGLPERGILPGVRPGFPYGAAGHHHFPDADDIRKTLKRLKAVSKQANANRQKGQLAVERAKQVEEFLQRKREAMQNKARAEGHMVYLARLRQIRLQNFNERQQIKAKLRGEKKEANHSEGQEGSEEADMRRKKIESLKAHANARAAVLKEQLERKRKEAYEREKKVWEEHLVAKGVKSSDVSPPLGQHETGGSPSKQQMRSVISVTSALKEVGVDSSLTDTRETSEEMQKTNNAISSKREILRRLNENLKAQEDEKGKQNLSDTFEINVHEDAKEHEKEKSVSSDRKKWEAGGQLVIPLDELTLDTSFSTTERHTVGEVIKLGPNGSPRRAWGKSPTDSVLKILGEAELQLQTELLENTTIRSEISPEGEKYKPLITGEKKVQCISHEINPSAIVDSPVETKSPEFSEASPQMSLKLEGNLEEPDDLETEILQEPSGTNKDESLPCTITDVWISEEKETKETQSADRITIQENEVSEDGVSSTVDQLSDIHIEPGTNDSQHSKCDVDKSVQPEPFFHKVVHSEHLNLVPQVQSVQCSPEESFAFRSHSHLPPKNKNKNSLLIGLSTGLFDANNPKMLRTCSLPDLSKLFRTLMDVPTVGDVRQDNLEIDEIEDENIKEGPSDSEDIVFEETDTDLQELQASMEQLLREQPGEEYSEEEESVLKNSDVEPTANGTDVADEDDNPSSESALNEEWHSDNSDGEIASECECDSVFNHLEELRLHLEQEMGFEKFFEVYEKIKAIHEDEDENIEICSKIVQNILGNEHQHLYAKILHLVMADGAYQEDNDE
As to conditions: at 0.1 µM.

Assay [13] addresses T5, Serine/threonine-protein kinase Nek1 (Homo sapiens). As to conditions: at 1 µM.
The target in assay [14] is T6, Serine/threonine-protein kinase Nek2 (Homo sapiens) (UniProt P51955).
T6 sequence (whole entry): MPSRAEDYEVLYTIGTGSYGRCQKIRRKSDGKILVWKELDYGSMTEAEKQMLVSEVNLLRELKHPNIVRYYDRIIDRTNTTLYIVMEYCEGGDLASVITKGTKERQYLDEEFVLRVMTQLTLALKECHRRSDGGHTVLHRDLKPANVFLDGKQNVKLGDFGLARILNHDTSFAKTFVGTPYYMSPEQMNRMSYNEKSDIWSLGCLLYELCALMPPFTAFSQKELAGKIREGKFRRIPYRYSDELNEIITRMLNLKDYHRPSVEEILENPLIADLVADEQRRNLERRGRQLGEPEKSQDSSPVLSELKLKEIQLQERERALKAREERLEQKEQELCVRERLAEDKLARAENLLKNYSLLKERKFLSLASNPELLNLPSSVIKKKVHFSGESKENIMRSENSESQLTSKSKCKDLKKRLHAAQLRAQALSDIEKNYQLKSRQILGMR
As to conditions: at 0.1 µM.

Assay [15] addresses T6, Serine/threonine-protein kinase Nek2 (Homo sapiens). To be noted: at 1 µM.
Assay [16] addresses Serine/threonine-protein kinase Nek6 (Homo sapiens) (UniProt Q9HC98). To be noted: at 0.1 µM.
The target is the same in assay [17]. To be noted: at 1 µM.
The target of assay [18] is Serine/threonine-protein kinase Nek7 (Homo sapiens) (UniProt Q8TDX7). As to conditions: at 0.1 µM.
Sequence of Serine/threonine-protein kinase Nek7 (Homo sapiens) (Q8TDX7 whole entry, looked up): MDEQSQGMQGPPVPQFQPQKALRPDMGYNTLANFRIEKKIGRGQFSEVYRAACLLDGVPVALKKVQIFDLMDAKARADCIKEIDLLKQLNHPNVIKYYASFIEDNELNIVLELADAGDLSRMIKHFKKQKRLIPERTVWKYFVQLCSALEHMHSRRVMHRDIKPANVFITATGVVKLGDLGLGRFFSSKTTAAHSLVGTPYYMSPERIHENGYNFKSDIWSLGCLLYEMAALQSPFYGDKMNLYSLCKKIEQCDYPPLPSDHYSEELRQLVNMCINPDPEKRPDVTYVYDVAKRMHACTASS
For assay [19] the target is unchanged. To be noted: at 1 µM.
Assay [20] deals with T7, Serine/threonine-protein kinase Nek9 (Homo sapiens) (UniProt Q8TD19).
T7 sequence (whole entry): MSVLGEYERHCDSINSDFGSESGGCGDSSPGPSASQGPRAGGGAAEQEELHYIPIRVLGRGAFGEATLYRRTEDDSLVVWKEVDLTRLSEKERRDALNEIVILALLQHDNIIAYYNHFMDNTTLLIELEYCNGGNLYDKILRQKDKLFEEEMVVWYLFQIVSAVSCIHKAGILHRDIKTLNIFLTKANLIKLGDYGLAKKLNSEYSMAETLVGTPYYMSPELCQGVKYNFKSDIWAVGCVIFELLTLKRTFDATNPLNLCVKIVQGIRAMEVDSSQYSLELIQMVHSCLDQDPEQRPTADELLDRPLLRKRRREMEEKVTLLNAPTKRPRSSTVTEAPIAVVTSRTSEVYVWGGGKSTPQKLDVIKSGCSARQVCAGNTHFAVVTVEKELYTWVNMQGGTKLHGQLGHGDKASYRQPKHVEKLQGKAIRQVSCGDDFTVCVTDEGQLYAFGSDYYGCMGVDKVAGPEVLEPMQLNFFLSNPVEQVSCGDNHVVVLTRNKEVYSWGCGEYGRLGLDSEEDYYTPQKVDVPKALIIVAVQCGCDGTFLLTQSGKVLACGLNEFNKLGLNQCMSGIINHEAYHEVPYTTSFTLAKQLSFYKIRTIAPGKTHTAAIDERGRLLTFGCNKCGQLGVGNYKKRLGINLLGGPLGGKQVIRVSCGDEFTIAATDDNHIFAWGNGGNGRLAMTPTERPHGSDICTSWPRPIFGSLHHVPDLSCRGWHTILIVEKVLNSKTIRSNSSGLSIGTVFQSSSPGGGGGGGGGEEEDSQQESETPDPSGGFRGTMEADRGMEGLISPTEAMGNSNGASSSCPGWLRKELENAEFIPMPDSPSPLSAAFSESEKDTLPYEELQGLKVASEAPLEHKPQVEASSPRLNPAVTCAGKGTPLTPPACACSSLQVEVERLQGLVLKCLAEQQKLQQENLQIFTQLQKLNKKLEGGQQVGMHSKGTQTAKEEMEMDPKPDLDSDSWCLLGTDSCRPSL
To be noted: at 0.1 µM.

Sequence of Serine/threonine-protein kinase Nek6 (Homo sapiens) (Q9HC98 whole entry): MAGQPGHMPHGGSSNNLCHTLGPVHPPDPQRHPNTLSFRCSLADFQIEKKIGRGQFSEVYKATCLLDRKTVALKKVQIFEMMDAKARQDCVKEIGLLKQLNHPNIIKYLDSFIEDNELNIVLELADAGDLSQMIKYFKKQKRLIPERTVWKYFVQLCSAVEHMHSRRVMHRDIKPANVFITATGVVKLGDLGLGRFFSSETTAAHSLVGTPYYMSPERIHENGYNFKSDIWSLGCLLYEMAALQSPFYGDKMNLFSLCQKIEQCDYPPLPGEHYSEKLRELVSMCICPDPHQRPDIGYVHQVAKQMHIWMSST
Sequence of Sphingosine kinase 1 (Homo sapiens) (Q9NYA1 whole entry): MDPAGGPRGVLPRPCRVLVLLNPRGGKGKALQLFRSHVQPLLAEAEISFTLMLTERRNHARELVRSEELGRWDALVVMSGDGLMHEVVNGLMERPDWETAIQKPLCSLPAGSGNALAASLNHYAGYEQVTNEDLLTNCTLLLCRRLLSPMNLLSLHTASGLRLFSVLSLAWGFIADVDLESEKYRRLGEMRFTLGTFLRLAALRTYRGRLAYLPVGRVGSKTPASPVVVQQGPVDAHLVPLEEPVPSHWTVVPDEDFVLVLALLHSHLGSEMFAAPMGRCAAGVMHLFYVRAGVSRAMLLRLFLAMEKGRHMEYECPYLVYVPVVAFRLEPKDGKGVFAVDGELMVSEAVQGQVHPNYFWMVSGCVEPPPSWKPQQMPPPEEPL

In the case of `CS(=O)(=O)Nc1ccc(-c2cc(-c3ccccc3)cc(C(N)=O)c2N)cc1`, the inhibition in assay [1] was 2.51%; in [2], -0.04%; in [3] it was -0.67%; in [4], 0.89%; in [5], 2.26%; in [6] it was 1.46%. Further, the inhibition in assay [7] was determined as 4.19%; in assay [8], 6.82%; in [9], 27.4%; in [10], 0.29%; in assay [11] it was 1.3%; in assay [12], 1.84%. In addition, the inhibition is 1.25% in [13]; 4.07% in [14]; 2.73% in [15]; 1.42% in [16]; -0.5% in assay [17]; 1.35% in assay [18]. Also, the inhibition in assay [19] was 6.39%; in [20] it was 2.67%.

The inhibition is the change of the read-out against control, counted positive when it falls.

These data come from ChEMBL document CHEMBL1961873, “Compounds: GSK PKIS; Assays: Nanosyn kinase panel” (2012).
